Consider 82 compounds from article PMC13083723 (Patterns, 2026).

The whole screen tested about 5,400 compounds, of which about 190 (3.5%) showed an effect of 50% or more. This excerpt belongs to a sample that is enriched for strong results. Non-standard residues stand in square brackets, D forms with d. Residues, ends and D or L forms follow the SMILES beside them.

This test has as its system Vero-E6. Kind of test: primary screen, phospholipidosis by LipidTOX staining; higher = more effect of the substance. As to conditions: 10 µM. A digest of the protocol:
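Drug-induced phospholipidosis detected with HCS LipidTOX Red reagent in Vero-E6 cells. Compounds tested at 10 μM, with amiodarone (10 μM) as positive control and DMSO (0.1 v/v %) as vehicle.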
For the compound `CC(C)NC[C@@H](O)COc1cccc2ccccc12` [R4A_0000150_002 / SPE_K13994703], the result_ITMP is on record as 20.2%.

As to `CCCCCCCC/C=C\CCCCCCCC(=O)N[C@@H](CO)Cc1ccc(O)cc1`, the result_ITMP was -1.63%.

For the compound `Cc1cccn2c(=O)c(-c3nn[n-]n3)cnc12`, the result_ITMP came out at -2.44%.

In the case of `c1ccc([C@@H]2C[C@H]2NC2CCNCC2)cc1`, the result_ITMP is given as 27.9%.

Take `Cc1cc(CN2CCN(c3c(Br)cnc4[nH]c(-c5ccc(N6CCN(C)CC6)cc5)nc34)CC2)no1`: the result_ITMP was -0.42%.

Take `CC(=O)OCC1=C(C(=O)[O-])N2C(=O)[C@@H](NC(=O)CCCC(N)C(=O)[O-])C2SC1` (stereo partly shown): the result_ITMP stood at 1.34%.

Consider `CC(CN(C)C)CN1c2ccccc2Sc2ccccc21` (stereo not shown) [R4A_0005516_001 / SPE_M58473998], for which the result_ITMP stood at 17.1%.

`C/C=C(\C(=C\C)c1ccc(O)cc1)c1ccc(O)cc1`: the result_ITMP was 0.7%.

On to `CO/N=C(\C(=O)N[C@@H]1C(=O)N2C(C(=O)[O-])=C(COC(C)=O)CS[C@H]12)c1csc(N)n1`, for which the result_ITMP is recorded as -7.3%.

Regarding `CSCC[C@H](NC(=O)[C@H](CC(C)C)NC(=O)CNC(=O)[C@H](Cc1ccccc1)NC(=O)[C@H](Cc1ccccc1)NC(=O)[C@H](CCC(N)=O)NC(=O)[C@H](CCC(N)=O)NC(=O)[C@@H]1CCCN1C(=O)[C@H](CCCCN)NC(=O)[C@@H]1CCCN1C(=O)[C@@H](N)CCCNC(=N)N)C(N)=O`, the result_ITMP was -6.88%.

Turning to `c1ccc2c(c1)Sc1ccccc1N2CC1CN2CCC1CC2` (stereo not shown), the result_ITMP is reported as 71.6%.

As to `O=C(Nc1ncc(SCCN2CCCC2)s1)[C@]1(c2ccc(S(=O)(=O)C3CC3)cc2)C[C@H]1C1CCCCC1`, the result_ITMP was 55.8%.

Consider `CC[C@]1(O)C[C@H]2C[N@](CCc3c([nH]c4ccccc34)[C@@](C(=O)OC)(c3cc4c(cc3OC)N(C)[C@H]3[C@@](O)(C(N)=O)[C@H](O)[C@]5(CC)C=CCN6CC[C@]43[C@@H]65)C2)C1`, for which the result_ITMP was 9.74%.

Regarding `O=C([O-])C1[O][Sb]2[O]C(=O)C([O]2)C(C(=O)[O-])[O][Sb]2[O]C(=O)C1[O]2` (stereo not shown), the result_ITMP is recorded as -8.7%.

Turning to `COc1cc(C(=O)NC2CCN(C)CC2)c(F)cc1Nc1ncc2c(n1)N(C1CCCC1)CC(F)(F)C(=O)N2C`, the result_ITMP was 69.4%.

As for `O=C([O-])C(O)C(O)C(O)C(O)CO` (stereo not shown), the result_ITMP was -6.08%.

As to `COc1ccc(C(=O)/C(Br)=C/C(=O)[O-])cc1`, the result_ITMP is reported as 7.96%.

As to `CC[C@H](/C=C/[C@@H](C)[C@H]1CC[C@H]2[C@@H]3CC=C4C[C@@H](O)CC[C@]4(C)[C@H]3CC[C@]12C)C(C)C`, the result_ITMP was -2.7%.

On to `CC(C)CCN1c2nc(Nc3cc(F)c(O)c(F)c3)ncc2N(C)C(=O)C1C` (stereo not shown), for which the result_ITMP is 17.5%.

As to `O=C(N[C@H]1CN2CCC1CC2)c1ccc(Cl)cc1`, the result_ITMP is given as -0.98%.

Consider `Cn1cc(C(=O)C(=O)N[C@H]2CN3CCC2CC3)c2ccccc21`, for which the result_ITMP is given as 4.71%.

`C[C@@H]1N=C(N)NC(N(C)C)=N1`: the result_ITMP amounted to -2.11%.

Turning to `C[C@@]12C(=O)OC(=O)[C@]1(C)[C@H]1CC[C@@H]2O1`, the result_ITMP is 7.41%.

Regarding `C/C(=C\CNc1ncnc2nc[nH]c12)CO`, the result_ITMP is recorded as -1.84%.

With `C[C@H](CCC(=O)O)[C@H]1CC[C@H]2[C@@H]3CC[C@@H]4C[C@H](O)CC[C@]4(C)[C@H]3C[C@H](O)[C@]12C`, the result_ITMP worked out at 0.11%.

In the case of `c1cc2c(cc1C1CCCCC1)c1c3n2CCNC3CCC1` (stereo not shown), the result_ITMP is given as 84.2%.

In the case of `c1ccc(CC(c2ccccc2)N2CCCCC2)cc1` (racemic), the result_ITMP was 6.03%.

Take `N[C@@H](Cc1ccc(I)cc1)C(=O)O`: the result_ITMP is -0.07%.

As for `OCCN1CCN(CCCN2c3ccccc3C=Cc3ccccc32)CC1`, the result_ITMP came to 50.3%.

In the case of `Cc1onc(-c2c(F)cccc2Cl)c1C(=O)N[C@@H]1C(=O)N2[C@@H]1SC(C)(C)[C@@H]2C(=O)[O-]`, the result_ITMP worked out at -6.63%.

On to `CC/C(=C(\c1ccc(OCCN(C)C)cc1)c1cccc(O)c1)c1ccccc1`, for which the result_ITMP stood at 77.7%.

With `CCn1cc(C(=O)[O-])c(=O)c2cc3c(cc21)OCO3`, the result_ITMP turned out to be -4.34%.

In the case of `C=CCN(C)CCCCCCOc1ccc(C(=O)c2ccc(Br)cc2)c(F)c1`, the result_ITMP amounted to 92.9%.

For the compound `C[C@]12CC[C@H](O)CC1=CC[C@@H]1[C@@H]2CC[C@]2(C)C(c3cccnc3)=CC[C@@H]12`, the result_ITMP is recorded as -5.26%.

As for `C=C1C(=O)O[C@@H]2[C@H]3C(C)=CC[C@@]34O[C@@]4(C)CC[C@@H]12`, the result_ITMP amounted to 2.15%.

On to `NC1=N[C@H]2[C@H](CCCCC(=O)O)SC[C@H]2N1`, for which the result_ITMP worked out at -5.63%.

Take `C[C@H](NC(=O)[C@@H](Cc1c[nH]c2ccccc12)NC(=O)[C@@H](N)Cc1cnc[nH]1)C(=O)N[C@@H](Cc1c[nH]c2ccccc12)C(=O)N[C@H](Cc1ccccc1)C(=O)N[C@@H](CCCCN)C(N)=O` (H-H[dW]AW[dF]K-NH2): the result_ITMP is -2.53%.

Regarding `Cc1ccc(S(=O)(=O)[N-]Cl)cc1`, the result_ITMP is reported as -2.26%.

In the case of `CO[C@@H]1[C@@H](OC(N)=O)[C@@H](O)[C@H](Oc2ccc3c([O-])c(NC(=O)c4ccc(O)c(CC=C(C)C)c4)c(=O)oc3c2C)OC1(C)C`, the result_ITMP is -3.28%.

`Cc1ccc(NC(=O)c2ccc(CN3CCN(C)CC3)cc2)cc1Nc1nc(-c2cccnc2)cs1`: the result_ITMP stood at 54%.

As for `O=C(O)COc1ccc(C(=O)c2cccs2)c(Cl)c1Cl`, the result_ITMP stood at -7.59%.

Consider `C[C@]12CC[C@H]3[C@@H](CCC4=CC(=O)CC[C@@H]43)[C@@H]1CC[C@@H]2O`, for which the result_ITMP was -1.6%.

Consider `O=C1CN(/N=C/c2ccc(-c3ccc([N+](=O)[O-])cc3)o2)C(=O)[N-]1`, for which the result_ITMP is listed as -3.77%.

Turning to `C[C@H](CCC(=O)NCCS(=O)(=O)O)[C@H]1CC[C@H]2[C@@H]3[C@H](O)C[C@@H]4C[C@H](O)CC[C@]4(C)[C@H]3C[C@H](O)[C@]12C`, the result_ITMP amounted to -2.23%.

For the compound `CC1(COc2ccc3c(c2)ncn3-c2ccc3cccc(N4CCC(N)CC4)c3n2)COC1`, the result_ITMP amounted to 64.2%.

With `CCCCOc1c(C(=O)c2c(F)cc(C)cc2F)cnc2[nH]ncc12`, the result_ITMP is reported as 7.58%.

Regarding `Cc1cc(CN)cc(C)c1NC(=O)c1ccc(-c2cc(Cl)ccc2Cl)o1`, the result_ITMP came to 36.2%.

As to `CCOC(=O)[C@H](C)C[C@@H](Cc1ccc(-c2ccccc2)cc1)NC(=O)CCC(=O)[O-]`, the result_ITMP was 0.47%.

With `CCN(CC)CCOC(=O)C1(c2ccccc2)CCCC1`, the result_ITMP is 2.32%.

In the case of `COc1cc(OC)cc(N(CCNC(C)C)c2ccc3ncc(-c4cnn(C)c4)nc3c2)c1`, the result_ITMP worked out at 55.2%.

On to `COc1cc2c3cc1Oc1cc(ccc1O)C[C@@H]1c4c(cc(OC)c(O)c4Oc4ccc(cc4)C[C@@H]3N(C)CC2)CC[N+]1(C)C`, for which the result_ITMP is recorded as -3.39%.

For `NC[C@@H]1O[C@H](O[C@H]2[C@@H](O)[C@H](O[C@@H]3[C@@H](O)[C@H](N)C[C@H](N)[C@H]3O[C@H]3O[C@H](CO)[C@@H](O)[C@H](O)[C@H]3N)O[C@@H]2CO)[C@H](N)[C@@H](O)[C@@H]1O`, the result_ITMP was -1.27%.

As for `C[C@H]1CC2C([C@@H](O)C[C@@]3(C)C2CC[C@]3(O)C(=O)COC(=O)CCC(=O)[O-])[C@@]2(C)C=CC(=O)C=C12` (stereo partly shown), the result_ITMP was determined as -6.49%.

In the case of `O=C(O)Cc1ccc(OCc2ccccc2)c(Cl)c1`, the result_ITMP is on record as 2.22%.

In the case of `CNc1ncc2cc(-c3cc(NC(=O)NCCC(C)(C)C)c(F)cc3C)c(C)nc2n1`, the result_ITMP is -7.16%.

Take `Nc1ncnc2c1c(-c1ccc(Oc3ccccc3)cc1)nn2C1CCCC1`: the result_ITMP was -1.17%.

As to `CC(C)[C@H]1c2ccc(F)cc2CC[C@@]1(CCN(C)CCCc1nc2ccccc2[nH]1)OC(=O)C1CC1`, the result_ITMP worked out at 68.1%.

In the case of `CCN(CC)CCCCNc1ncc2cc(-c3c(Cl)cccc3Cl)c(NC(=O)NC(C)(C)C)nc2n1`, the result_ITMP was 69.2%.

Turning to `O=C(N[C@H](Cc1ccccc1)C(=O)O)c1sc2cc(F)ccc2c1Cl`, the result_ITMP is recorded as -1.39%.

As to `CC(O)COC[C@H]1OC2O[C@H]3[C@H](O)[C@@H](O)C(O[C@H]4[C@H](O)[C@@H](O)C(O[C@H]5[C@H](O)[C@@H](O)C(O[C@H]6[C@H](O)[C@@H](O)C(O[C@H]7[C@H](O)[C@@H](O)C(O[C@H]8[C@H](O)[C@@H](O)C(O[C@H]1[C@H](O)[C@H]2O)O[C@@H]8COCC(C)O)O[C@@H]7COCC(C)O)O[C@@H]6COCC(C)O)O[C@@H]5COCC(C)O)O[C@@H]4COCC(C)O)O[C@@H]3COCC(C)O` (stereo partly shown), the result_ITMP is on record as -3.69%.

`CN1[C@@H](CC(=O)c2ccccc2)CCC[C@H]1C[C@H](O)c1ccccc1`: the result_ITMP is 13.8%.

For the compound `NC(CSC(c1ccccc1)(c1ccccc1)c1ccccc1)C(=O)O` (stereo in doubt), the result_ITMP worked out at -1.96%.

On to `C[C@]12CC[C@@H]3c4ccc(OC(=O)N(CCCl)CCCl)cc4CC[C@H]3[C@@H]1CC[C@@H]2OP(=O)([O-])[O-]`, for which the result_ITMP turned out to be -4.08%.

Turning to `CC(CN(C)C)CN1c2ccccc2Sc2ccccc21` (stereo not shown) [R4A_0005516_001 / SPE_A49225603], the result_ITMP stood at 81.1%.

As to `C=CC(=O)N1CCCC(n2nc(-c3ccc(Oc4ccccc4)cc3)c3c(N)ncnc32)C1` (stereo not shown), the result_ITMP was -4.8%.

Turning to `CN1CCCCC1CCN1c2ccccc2Sc2ccc(S(C)=O)cc21` (stereo not shown), the result_ITMP was -0.95%.

With `Cc1cccc(C)c1NC(=O)CN1CCN(CCCC(c2ccc(F)cc2)c2ccc(F)cc2)CC1`, the result_ITMP is listed as 52.6%.

`CO[C@@]1(NC(=O)Cc2cccs2)C(=O)N2C(C(=O)[O-])=C(COC(N)=O)CS[C@@H]21`: the result_ITMP is -2.27%.

Consider `CN1C[C@@H]2c3ccccc3Oc3ccc(Cl)cc3[C@H]2C1.CN1C[C@H]2c3ccccc3Oc3ccc(Cl)cc3[C@@H]2C1`, for which the result_ITMP is 65.2%.

As to `CN(CCOc1ccc(NS(C)(=O)=O)cc1)CCc1ccc(NS(C)(=O)=O)cc1`, the result_ITMP stood at -1.68%.

In the case of `CN1CCN(C(c2ccccc2)c2ccc(Cl)cc2)CC1` (stereo not shown), the result_ITMP is on record as 44.4%.

For `CN(C)CCCN1c2ccccc2Sc2ccccc21`, the result_ITMP is 37.7%.

Turning to `C[C@]12CC[C@H](O)C[C@H]1CC[C@@H]1[C@@H]2CC[C@]2(C)[C@@](O)(c3ccoc3)CC[C@]12O`, the result_ITMP is reported as -7.29%.

Take `C=CCc1ccccc1OCC(O)CNC(C)C` (stereo not shown): the result_ITMP is 12.1%.

On to `O=C(NN1C(=O)[C@@H]2[C@@H]3C=C[C@@H]([C@H]4C[C@@H]34)[C@@H]2C1=O)c1ccc(C(F)(F)F)cc1`, for which the result_ITMP is reported as -0.89%.

On to `C[C@H](NC(=O)CCc1nc2ccccc2c(=O)[nH]1)c1ccccc1` [R4A_0003503_001 / SPE_K24283677], for which the result_ITMP is on record as -1.61%.

Take `COc1cc(N2CCC(N)CC2)ccc1Nc1ncc(Cl)c(-c2c[nH]c3ccccc23)n1`: the result_ITMP is on record as 15.8%.

With `OC[C@@H](O)C(O[C@@H]1O[C@H](CO)[C@H](O)[C@H](O)[C@H]1O)[C@H](O)[C@@H](O)CO` (stereo partly shown), the result_ITMP was -8.28%.

Consider `C[C@@H]([C@H](O)c1ccc(O)cc1)N1CCC(Cc2ccccc2)CC1.C[C@H]([C@@H](O)c1ccc(O)cc1)N1CCC(Cc2ccccc2)CC1`, for which the result_ITMP is given as 8.99%.

Regarding `COC(=O)/C=C/C(=O)N[C@@H]1CC[C@@]2(O)C3Cc4ccc(O)c5c4[C@@]2(CCN3CC2CC2)[C@H]1O5`, the result_ITMP is -2%.

For `NC[C@@H]1O[C@H](O[C@H]2[C@@H](O)[C@H](O[C@@H]3[C@@H](O)[C@H](N)C[C@H](N)[C@H]3O[C@H]3O[C@H](CN)[C@@H](O)[C@H](O)[C@H]3N)O[C@@H]2CO)[C@H](N)[C@@H](O)[C@@H]1O`, the result_ITMP is on record as -2.72%.

Regarding `C[C@@]12C[C@@]3(O)O[C@@H](O1)[C@]1(COC(=O)c4ccccc4)[C@H]3C[C@@]12O[C@@H]1O[C@H](CO)[C@@H](O)[C@H](O)[C@H]1O`, the result_ITMP is -5.49%.
